Results reported in PubChem BioAssay AID2685 (National Center for Advancing Translational Sciences (NCATS), 2010).
The whole screen tested about 320,000 compounds, of which about 2,100 (0.66%) were called active. Roughly 53% stayed inconclusive and do not appear here. Calls follow the shape of the dose curve; as a rule, active = well fitted inhibition curve with a large enough effect in the signal ratio, with a control signal flat (not every such curve was filed as active); inconclusive = small, poorly fitted or top-dose-only effect, or effect the other way, or a change in a side signal; inactive = flat fitted curve, though single readings scatter; the % refers to the signal ratio. Many of the other results were omitted from the sample, so actives are more common in it than they were.

Test: qHTS Assay for Lipid Storage Modulators in Drosophila S3 Cells;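 as to cell number change: cells counted by Cell Tracker Red CMTPX staining in the red channel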; as to lipid storage change, negative = inhibition: % is scaled to controls: 0 for no effect and ±100 for the full control effect
Settings: BODIPY lipid droplet fluorescence, 18-24 h, cells fed with added oleic acid; cell number change: measured here: cell count max response; series mostly up to 46.1 µM; lipid storage change, negative = inhibition: at the top concentration
Description: NIH Molecular Libraries Probe Production Centers Network [MLPCN] NIH Chemical Genomics Center [NCGC] MLPCN Grant: 1 R03 MH085686-01 Assay Submitter (PI): Beller, Mathias; Max-Planck-Institut fur Biophysikalische Chemie NCGC Assay Overview: Storing lipids as a reservoir for energy or the anabolism of elementary metabolites is a common feature of probably all cells and is conserved from bacteria to humans. The universal cellular lipid storage organelle is the so-called lipid storage droplet (LD). Although ubiquitous, LDs share a simple structure composed of a hydrophobic core that harbors the storage lipids, which is shielded by a droplet-specific phospholipid monolayer to which proteins are attached. The current model of LD biogenesis involves an incorporation of the lipid core into the membrane leaflets of the endoplasmic reticulum (ER) followed by a subsequent budding-like maturation of a LD, which ultimately pinches off. Once released, LD volume can increase by localized lipogenesis or fusion of existing droplet. Storage lipids are re-mobilized enzymatically by lipase activity. Lipase regulation in the adipocyte is heavily studied and involves multiple components including catecholamine signaling, the LD-associated proteins Perilipin and comparative gene identification (CGI-58) and at least two lipases named hormone sensitive lipase (HSL) and adipocyte triglyceride lipase (ATGL). LD regulation outside of the adipocyte is poorly understood and only few components are known. However, there is an urgent need to learn more about ectopic fat depots as mislocalized storage of lipids, for example in the liver or muscle, is an eminent health problem associated with insulin resistance or the metabolic syndrome. We developed a laser-scanning cytometer assay to enable 1,536-well screening and combined the results of the small molecules screen with an RNAi database based on lipid storage.
Triacsin C (Sigma-Aldrich T-4540), an inhibitor of long-chain fatty acyl CoA synthetase that blocks synthesis of triglycerides, was used as a positive control for lipid under-storage. A total of 23 nL of compound solution of different concentrations were transferred to the assay plates using a Kalypsys pin tool equipped with a 1,536-pin array containing 10-nL slotted pins (FP1S10, 0.457-mm diameter, 50.8 mm long; V&P Scientific). One microliter of oleic acid (400 uM) was added, and the plate was lidded with stainless steel rubber gasket lined lids containing pinholes. […] Fluorescence was detected by excitation of the fluorophores with a 488-nm laser on an Acumen Explorer (TTP Lab Tech). The total intensity in channel 2 (500-530 nm) reflected lipid droplet accumulation. Cells were detected using channel 3 (575-640 nm) with 5-um width and 100-um depth filters. The ratio of the number of objects in PMT channel 2 over the number of objects in PMT channel 3 was also calculated. Percent activity was computed relative to an internal control (100% inhibited lipid droplet deposition due to the presence of 20 uM Triacsin C), which was added to 32 wells/plate.
Potency is read from the fitted curve at half-maximal effect.

| SMILES | lipid storage change, negative = inhibition | cell number change | Potency | outcome |
| --- | --- | --- | --- | --- |
| Cc1ccsc1-c1nc(CN2CCCC2c2ccc(F)cc2)c(C)o1 (configuration not stated) | 8.98% (inactive) | 4.95% | – | – |
| Cc1ccc(NC(=O)NCc2cccn2C)cc1C | 6.76% (inactive) | 7.96% | – | – |
| Cc1cc(NC(=O)C(C)SCC(=O)OC(C)C(=O)Nc2ccccc2C)no1 (configuration not stated) | 27.6% (inactive) | 31.1% | – | – |
| COc1ccc(C(c2sc3nc(C)nn3c2O)N2CCc3ccccc3C2)cc1 (configuration not stated) | – | – | – | inactive |
| O=C(O)CC12CC3CC(C1)CC(n1ncc(NCc4ccc5c(c4)OCO5)c(Cl)c1=O)(C3)C2 | 2.72% (inactive) | 16.3% | – | – |
| COc1ccc(C(=O)Nc2cc3c(cc2OC)CCCC3)cc1Br | -6.54% (inactive) | -12.7% | – | – |
| CCCCN1C(=O)C(=O)N(CC(=O)Nc2cc(OCC)c(N3CCOCC3)cc2OCC)C1=O | 9.77% (inactive) | -17.5% | – | – |
| O=C(NCc1ccco1)C1CCCN1C(=O)Nc1ccc(Br)cc1 (configuration not stated) | – | 13.3% | 7.31 µM (active) | – |
| O=C(NCCCO)/C(=C\c1cn(-c2ccccc2)nc1-c1cccnc1)NC(=O)c1ccccc1 | 19.7% (inactive) | 19.4% | – | – |
| O=C(COC(=O)c1cccc(S(=O)(=O)N2CCCC2)c1)Nc1ccccc1 | -2.77% (inactive) | – | – | – |
| COC(=O)NNC(=O)c1ccccc1C | – | -4.05% | 25.9 µM (active) | – |
| CN1CCCC(OC(=O)c2cc(Cl)cc(Cl)c2)C1 (configuration not stated) | 6.18% (inactive) | -19.2% | – | – |
| Cc1ccc(NS(=O)(=O)c2ccc(Cl)s2)cc1S(=O)(=O)N(C)C | – | 9.65% | – | inactive |
| CCCCNC(=S)NNC(=O)c1cccnc1 | 5.02% (inactive) | 0.804% | – | – |
| CCCCn1c(=O)[nH]c(=O)c2c1nc(-c1ccc(-c3ccc(F)cc3)o1)n2C | – | 10.6% | – | inactive |
| COc1ccc(C(=O)OCc2ccc(C)cc2)cc1S(=O)(=O)N1CCOCC1 | 15.6% (inactive) | 0.435% | – | – |
| CCC(=O)Nc1c2c(nn1-c1ccc(OC)cc1)CS(=O)C2 (configuration not stated) | -15% (inactive) | -17% | – | – |
| C=CCN(c1ccc(C(=O)OC)cc1)S(=O)(=O)c1ccccc1 | 8.9% (inactive) | – | – | – |
| COc1ccc(C(=O)NCCc2cnc[nH]2)cc1OC | 19.2% (inactive) | -11.3% | – | – |
| O=C(O)CN1C(=O)C(=O)N(Cc2ccccc2F)C1=O | 17% (inactive) | 9.39% | – | – |
| O=C1[C@@H]2Cc3c([nH]c4ccccc34)C(c3ccccc3)N2C(=O)CN1C1CC1 (some centres not stated) | – | -19.8% | 4.11 µM (active) | – |

| SMILES | lipid storage change, negative = inhibition | cell number change | Potency | outcome |
| --- | --- | --- | --- | --- |
| O=c1[nH]c(N2CCCCCC2)nc2ncn(Cc3ccccc3)c12 | -2.2% (inactive) | 7.21% | – | – |
| Fc1ccc(CN2CCN(C(c3ccccc3)c3ccccc3)CC2)cc1 | – | -21.3% | 16.4 µM (active) | – |
| CN1C(=O)C(=C2CCCCCC2)SC1=S | 8.65% (inactive) | -2.61% | – | – |
| CCN1CCN(S(=O)(=O)c2ccc(Cl)c(C(=O)N(C)Cc3ccco3)c2)CC1 | 14.4% (inactive) | 2.03% | – | – |
| N#C/C(=C/c1ccccc1)C(=O)NCc1ccccc1 | – | 18.6% | 2.59 µM (active) | – |
| Cc1ccc(NC2=NCCC2)cc1Cl | -2.15% (inactive) | – | – | – |
| COc1ccc(/C=C2\SC(=S)N(CC(=O)NC3CCS(=O)(=O)C3)C2=O)cc1 (configuration not stated) | 5.31% (inactive) | 5.36% | – | – |
| COc1ccc([N+](=O)[O-])cc1NC(=O)c1cccs1 | – | – | – | inactive |
| C(C#CCCCCCCCCC[n+]1ccccc1)#CCCCCCCCCC[n+]1ccccc1 | – | 2.42% | 13 µM (active) | – |
| C/C(=N\NC(=O)Cc1c(Cl)cccc1Cl)c1cccnc1 | 24.2% (inactive) | – | – | – |
| CC(C)OP(=O)(OC(C)C)C(Nc1ccccc1)c1ccc2c(c1)OCO2 (configuration not stated) | -18.8% (inactive) | -17% | – | – |
| COc1ccc(NC(=O)c2nc(SC)ncc2Cl)cc1 | 20% (inactive) | – | – | – |
| CC(C)(C)c1ccc(C2(C)NC(=O)N(CC(=O)NCc3cccs3)C2=O)cc1 (configuration not stated) | – | 3.77% | 5.17 µM (active) | – |
| Cc1cc(=O)oc2cc(OCc3ccc(C(=O)OCC(=O)NC4CCS(=O)(=O)C4)cc3)ccc12 (configuration not stated) | – | 8.28% | – | inactive |
| CC(C)CN1CCN(Cc2cccn2-c2ccc(Cl)cn2)CC1CCO (configuration not stated) | 5.56% (inactive) | 10.5% | – | – |
| COCCNC(=O)C(=O)NCCN1CCOCC1 | -0.917% (inactive) | -14.6% | – | – |
| COc1ccc(CNC(=O)c2cccnc2Sc2ccc(C)c(C)c2)cc1 | 12.2% (inactive) | -8.63% | – | – |
| CC1CCN(CCCNC(=O)C2CCC(CNS(=O)(=O)c3cccc4nsnc34)CC2)CC1 (configuration not stated) | – | – | – | inactive |
| CC(C)(C)NC(=O)C1CCC(CNS(=O)(=O)c2cccc3nsnc23)CC1 (configuration not stated) | – | – | 18.4 µM (active) | – |
| CS(=O)(=O)N(CC(=O)Nc1ccccc1-c1ccccc1)c1ccccc1 | 3.31% (inactive) | 6.57% | – | – |
| CCN(CC)S(=O)(=O)c1ccc(C(=O)NCCCN=C2NS(=O)(=O)c3ccccc32)cc1 | 3.19% (inactive) | 17.2% | – | – |

| SMILES | lipid storage change, negative = inhibition | cell number change | Potency | outcome |
| --- | --- | --- | --- | --- |
| CCN(CC(=O)NCc1ccc(F)cc1)C(=O)c1cccnc1SC | 22.9% (inactive) | 23.4% | – | – |
| Cc1ccc(Cl)cc1N(CC(=O)NC1CCCC1)C(=O)c1csnn1 | – | 11.3% | 0.82 µM (active) | – |
| COc1ccc(NC(=O)Nc2nnc(-c3ccco3)s2)cc1 | – | 3.5% | – | inactive |
| CCOC(=O)c1cc(C)n(-c2ccccc2)c1C | – | – | – | inactive |
| O=C(O)CCCN1C(=O)/C(=C/c2ccncc2)SC1=S | -1.54% (inactive) | -13% | – | – |
| CCN(CC)c1ccc(/C=N/NC(=S)NCc2ccccc2)c(O)c1 | – | -19.6% | 11.6 µM (active) | – |
| COc1ccc(C2CC(c3cccs3)=NN2C(=O)CCC(=O)O)cc1 (configuration not stated) | – | -0.88% | – | inactive |
| CC(=O)c1ccc(NC(=O)CCNS(=O)(=O)c2cccc3nonc23)cc1 | – | – | 23.1 µM (active) | – |
| O=C(Nc1ccc2c(c1)OCO2)C1CC(c2ccccc2O)=NO1 (configuration not stated) | – | 19.9% | – | inactive |
| COc1ccccc1CNCC(c1ccccc1)c1ccccc1 | – | -20% | 1.46 µM (active) | – |
| Cc1nonc1C(=O)N/N=C/c1cc2c(cc1Br)OCO2 | -3.58% (inactive) | 13% | – | – |
| Cc1cccc(OCC(=O)Nc2ccc3c(c2)nc(CCN2CCCCC2)n3C)c1 | – | – | – | inactive |
| Cn1nccc1NC(=O)COCC(=O)O | – | 11.4% | – | inactive |
| Cc1ccc(C(=O)O)cc1S(=O)(=O)N1CCC(C(=O)O)CC1 | 16% (inactive) | -0.135% | – | – |
| O=C(CNc1cccc(S(=O)(=O)N2CCCC2)c1)Nc1ccc(F)c(F)c1 | – | 2.77% | – | inactive |
| Cc1cc2ccccn2c1C(C[N+](=O)[O-])c1ccc(N(C)C)cc1 (configuration not stated) | – | 12.9% | – | inactive |
| COc1ccc(S(=O)(=O)NC2CCCC2)cc1NC(C)=O | -1.83% (inactive) | 17.4% | – | – |
| CCOC(=O)CNC(=O)CSc1ncnc2c1cnn2-c1ccc(C)cc1 | – | -17% | – | inactive |
| Cc1ccc(NC(=O)C2CCN(S(C)(=O)=O)CC2)cc1 | -13.2% (inactive) | 1.04% | – | – |
| COc1cc(S(=O)(=O)NCc2ccccn2)c(OC)cc1Cl | 1.56% (inactive) | 4.19% | – | – |
